Measured values from PubChem BioAssay AID1452 (National Center for Advancing Translational Sciences (NCATS), 2008).
Screen size: about 150,000 compounds; about 190 (0.13%) were called active. About 2% were inconclusive and are not listed. What follows is part of a selection rich in actives, with near analogues and random picks from the rest. Values without a mark were called inactive. Calls come from the whole dose curve; as a rule, active = well fitted inhibition curve with a large enough effect; inconclusive = small, poorly fitted or top-dose-only effect; inactive = flat fitted curve, though single readings scatter.

Target: Polyunsaturated fatty acid lipoxygenase ALOX12 (Homo sapiens) (UniProt P18054)
Assay: qHTS Assay for Inhibitors of 12-hLO (12-human lipoxygenase); note: nearly all actives have a fitted effect of over 55% in size
Conditions: purified 12-hLO, xylenol orange hydroperoxide absorbance; series mostly up to 57.1 µM; activity change, negative = inhibition: at the top concentration
From the text: Assay Provider: Holman, T.R., University of California, Santa Cruz Screening Center PI: Austin, C.P. Screening Center: NIH Chemical Genomics Center [NCGC] Human lipoxygenase 12hLO is a member of the closely related lipoxygenase family of enzymes which catalyze the site-specific oxidation of arachidonic acid to various hormone precursor molecules and as such is a candidate for drug development in a variety of disease areas, such as cancer and inflammation. Inhibition of 12hLO activity was screened by utilizing arachidonic acid as a substrate. The extent of hydroperoxide product formation was measured by a secondary chromogenic reaction in which xylenol orange (XO, Sigma-Aldrich, cat. number 39,818-7) reacts with the ferric ions produced from the reaction between the hydroperoxide and ferrous ions. The Fe(III)-XO complex is characterized with red-shifted absorbance at 560 nm. A purified preparation of human 12hLO was supplied by Professor Ted Holman, University of California, Santa Cruz.
Assay Protocol: Buffer: 25 mM Hepes pH 7.0, 0.01% Triton X-100. Reagents/Controls: Buffer in columns 3 and 4 as negative control (no enzyme). Substrate solution: 40 uM arachidonic acid (Sigma-Aldrich, St. Louis, MO) final concentration dispensed throughout the plate. Enzyme: 150 nM 12hLO final concentration in columns 1, 2, 5-48. Column 1 is neutral (100% activity). Column 2 contained pin-transferred titration of NDGA (nordihidroguaiaretic acid, Sigma-Aldrich, N 5023, top concentration 20 mM in DMSO, then 1:3 dilution in duplicate). (Dilution factor: 23 nL into 4 uL.) Chromogenic detection reagent (divalent iron/xylenol orange, Fe-XO): 200 uM xylenol orange plus 300 uM ferrous ammonium sulfate prepared freshly in 50 mM sulfuric acid. Assay Steps: Three uL of enzyme were dispensed to 1536-well Greiner black clear bottom plates. Compounds and controls (23 nL) were transferred via Kalypsys PinTool. The plates were incubated for 15 min at room temperature, and then 1 uL of substrate solution was added to start the reaction. After room temperature incubation for 30 minutes, 4 uL of Fe-XO solution was added to each well and the plates were incubated for 30 min. The absorbance at 405 and 573 nm were measured using ViewLux (Perkin-Elmer) High-throughput CCD imager and absorbance protocol settings. The 573-to-405 absorbance ratio was used to compute reaction progress.
% is set by controls: 0 for no effect and ±100 for the full control effect; potency is the fitted concentration of half-maximal effect.

Polyunsaturated fatty acid lipoxygenase ALOX12 (Homo sapiens), sequence (P18054 whole entry, looked up): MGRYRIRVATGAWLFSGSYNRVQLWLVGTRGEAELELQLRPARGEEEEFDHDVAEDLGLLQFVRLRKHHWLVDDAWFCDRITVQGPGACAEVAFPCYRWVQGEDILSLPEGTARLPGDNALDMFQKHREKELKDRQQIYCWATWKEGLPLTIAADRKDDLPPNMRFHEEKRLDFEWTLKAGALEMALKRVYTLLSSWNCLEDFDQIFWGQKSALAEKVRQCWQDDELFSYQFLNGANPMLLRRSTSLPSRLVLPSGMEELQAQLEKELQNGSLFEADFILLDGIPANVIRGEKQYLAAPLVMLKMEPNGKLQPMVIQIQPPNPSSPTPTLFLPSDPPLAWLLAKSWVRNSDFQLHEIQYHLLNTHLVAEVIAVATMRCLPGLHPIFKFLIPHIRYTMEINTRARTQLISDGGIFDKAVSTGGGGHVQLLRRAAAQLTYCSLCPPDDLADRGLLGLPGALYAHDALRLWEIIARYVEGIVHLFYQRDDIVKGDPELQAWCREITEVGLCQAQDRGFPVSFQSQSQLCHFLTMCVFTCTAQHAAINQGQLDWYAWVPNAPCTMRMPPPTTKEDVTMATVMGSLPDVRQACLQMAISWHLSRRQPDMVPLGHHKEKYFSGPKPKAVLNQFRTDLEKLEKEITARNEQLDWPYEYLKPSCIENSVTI

Going from `CC1(OC(=O)c2ccc(Cl)nc2)C(=O)Cc2cc(-c3ccsc3)ncc2C1=O` (centres undefined) to `C[C@H]1Cc2c(-c3ccccc3)nc3c(c2CO1)CN(S(=O)(=O)c1ccc(Cl)c2nonc12)CC3`, the activity change, negative = inhibition falls from -0.498% [at 11.4 µM] to -3.11% [at 11.4 µM].

For `COc1ccc(-c2nc3c(c4c2C[C@H](c2ccccc2)OC4)CN(S(=O)(=O)c2c(C)noc2C)CC3)c(C)c1`, the activity change, negative = inhibition was 1.37% [at 11.4 µM].

In the case of `COc1ccc(NS(=O)(=O)c2ccc(NC(=S)NC(=O)CC(C)C)cc2)cc1`, the Potency is reported as 15.8 µM (active).
With `COc1cc(NC(=S)NCCSc2ccc(C)cc2)cc(OC)c1` the Potency was 20 µM (active).
For `COc1cc(NS(=O)(=O)c2ccc(N/C=C(\C=O)c3nc4cc(Cl)ccc4o3)cc2)nc(OC)n1`, the Potency was 15.8 µM (active).
For `N#C/C=C\Oc1ccc(Cl)cc1N`, the Potency was 22.4 µM (active).
For `S=C(NCc1ccc(Cl)cc1)NC12CC3CC(CC(C3)C1)C2`, the Potency was 22.4 µM (active).

Compared with `CC(=O)c1ccc(NC(=S)NC(=O)CC(C)C)cc1`, `COc1ccc(C(=O)Nc2ccc(S(=O)(=O)NC(C)C)cc2)cc1` is higher in “activity change, negative = inhibition” value: 1.05% for the first, 4.57% for the second.

Compared with `COc1cc(-c2cc(C(=O)OCC(=O)Nc3ccc4c(c3)OCO4)c3ccccc3n2)cc(OC)c1OC`, `COc1ccc([N+](=O)[O-])cc1NC(=O)C(C)OC(=O)C1c2ccccc2Oc2ccccc21` (centres undefined) is lower in “activity change, negative = inhibition” value: 1.97% for the first, -0.718% for the second.

First: COc1cc(NC(=O)Nc2ccc(C)cc2)cc([N+](=O)[O-])c1
Second: COc1cc(OC)cc(C(=O)Nc2ccc(S(=O)(=O)Nc3cc(C)on3)cc2)c1
The “activity change, negative = inhibition” value of the first is higher: 0.524% for the first, -4.65% for the second.

First: COc1cccc(NC(=S)NCCCN2CCOCC2)c1
Second: O=C(Cc1ccccc1)NC(=S)Nc1ccc(N2CCCCC2)cc1
The “activity change, negative = inhibition” value of the first is higher: -0.748% for the first, -4.31% for the second.

Going from `NS(=O)(=O)c1ccc(CNC(=O)c2ccc(Cl)cc2[N+](=O)[O-])cc1` to `COC(=O)Cc1ccc(NC(=S)NCc2ccc(Cl)cc2)cc1`, the “activity change, negative = inhibition” value falls from -2.13% to -16.8%.

First: O=C(Cn1nc(CNc2ccc(Cl)cc2)[n+]2c1CCCCC2)c1ccc(Cl)cc1
Second: Cc1ccc(NC(=S)NC(=O)/C=C/c2ccc(Cl)cc2)cc1
The “activity change, negative = inhibition” value of the first is lower: -14.1% for the first, -2.19% for the second.

First: CC(C)(C)C1CCC(=NNC(=O)c2ccc(Br)o2)CC1 (centres undefined)
Second: O=C(NCc1cccs1)c1ccc(Br)o1
The “activity change, negative = inhibition” value of the first is lower: 7.26% for the first, 8.12% for the second.

First: CCCCC/C=C\C/C=C\C/C=C\CCCCC(=O)NCC(=O)O
Second: CCCCC/C=C\C/C=C\C/C=C\CCCCCCC(N)=O
The “activity change, negative = inhibition” value of the first is higher: 5.86% for the first, 4.46% for the second.

Compared with `CCCCC/C=C\CC1OC1CCCCCCCC(=O)O` (centres undefined), `CCCCC/C=C\C/C=C\CCCCCCCCCC(N)=O` is higher in “activity change, negative = inhibition” value: -6.12% for the first, 1.17% for the second.

Going from `COc1ccc(CCNC(=O)COC(=O)C2CCCCC2)cc1` to `CN(C)CCCNC(=S)NCc1ccc(Cl)cc1`, the “activity change, negative = inhibition” value falls from -0.0351% to -4.25%.

First: Cc1ccc(C(=O)COC(=O)CCN2C(=O)C3C4CC(C(Br)C4Br)C3C2=O)cc1 (centres undefined)
Second: O=C(CSC1CC(=O)N(CCc2ccccc2)C1=O)Nc1ccc(Cl)cc1 (centres undefined)
The “activity change, negative = inhibition” value of the first is higher: -1.03% for the first, -7.76% for the second.

Compared with `CC(=O)c1c(C)[nH]c(C(=O)COC(=O)c2cccc(S(=O)(=O)N(C)c3ccccc3)c2)c1C`, `COc1cc(NS(=O)(=O)c2ccc(N=Cc3c(C)[nH]n(-c4ccccc4)c3=O)cc2)nc(OC)n1` is higher in “activity change, negative = inhibition” value: -3.3% for the first, -2.19% for the second.

First: CC1=C(C(=O)Nc2cc(C)ccn2)C(c2cnn(C)c2)C2=C(CC(c3ccccc3)CC2=O)N1 (centres undefined)
Second: CC(C)C(C)(C#N)NC(=O)CSc1nc2scc(-c3ccccc3)c2c(=O)[nH]1 (centres undefined)
The “activity change, negative = inhibition” value of the first is lower: -1.69% for the first, -0.662% for the second.

Compared with `O=C(CN1CCN(c2ccc(O)cc2)CC1)NC1CCCc2ccccc21` (centres undefined), `CC1CCCCN1S(=O)(=O)c1ccc(S(=O)(=O)N(CC(=O)Nc2ccccc2)Cc2cccs2)cc1` (centres undefined) is higher in “activity change, negative = inhibition” value: -5.85% for the first, 0.18% for the second.

First: CCCC(=O)Nc1ccc(C(=O)N/N=C/c2ccc[nH]2)cc1
Second: Cn1nccc1CNC(=O)c1ccnn1C
The “activity change, negative = inhibition” value of the first is lower: -0.0134% for the first, 0.98% for the second.

`COc1ccc(Cl)cc1C(=O)NCC#N` was tested, and the “activity change, negative = inhibition” value was 0.698%.

Going from `CCOC(=O)C1=C(C(=O)OCC)C(C(=O)OCC)N(S(=O)(=O)C(F)(F)F)c2ccccc21` (centres undefined) to `Cc1ccccc1-c1ccc(C(=O)O)s1`, the activity change, negative = inhibition rises from -4.37% [at 0.00818 µM] to 1.22% [at 0.00818 µM].

First: CC1(C)O[C@@H]2C[C@@H]3[C@H]4C[C@@H](F)C5=CC(=O)C=C[C@]5(C)[C@@]4(F)[C@@H](O)C[C@]3(C)[C@]2(C(=O)CO)O1
Second: CC(=O)CC(c1ccccc1)C1C(=O)Oc2ccccc2C1=O (centres undefined)
The activity change, negative = inhibition of the first is lower: -0.431% [at 0.00818 µM] for the first, -0.392% [at 0.00818 µM] for the second.

`COc1cccc(-c2cc(=O)c3cc(NC(=O)c4ccc(C)cc4)ccc3[nH]2)c1` gave an activity change, negative = inhibition of 0.685% [at 0.00818 µM].
